# Measured values taken from PubChem BioAssay (NCI).
# This is part of a sample that, as a whole, favours compounds with a hit. Of some 79,000 tested, about 15% had one in any assay. A number with no mark means an inactive call. The source made the active and inactive calls. Cut-off read from the data, not from the text of the source: active = growth inhibition above about 70%; inactive = the rest.
# Experiments:
# [1] = NCI Yeast Anticancer Drug Screen. Data for the rad52 strain (AID 147);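 note: 0% = growth of vehicle-treated control cultures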; settings: S. cerevisiae rad52 mutant growth inhibition, hits give high values
# Outline: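 DNA repair-defective yeast; compound exposure; growth scored against vehicle controls.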
# [2] = NCI Yeast Anticancer Drug Screen. Data for the wt1 strain (AID 149);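 note: 0% = growth of vehicle-treated wt1 cultures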; settings: S. cerevisiae wt1 strain (SPY 50644) growth inhibition, hits give high values
# Outline: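 Measured: growth of wt1 yeast under compound versus vehicle treatment, reported as inhibition.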
# [3] = NCI Yeast Anticancer Drug Screen. Data for the rad50EPP+ strain (AID 151);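 note: 0% = growth of vehicle-treated control cultures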; settings: S. cerevisiae rad50 mutant strain, hits give high values
# Outline: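 rad50EPP+ yeast treated with test compounds. Readout: growth vs vehicle control.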
# [4] = NCI Yeast Anticancer Drug Screen. Data for the mgt1 strain (AID 153); settings: S. cerevisiae mgt1 mutant growth inhibition, hits give high values
# Outline: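 Growth inhibition relative to vehicle controls was scored for the mgt1 yeast strain after compound exposure.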
# [5] = NCI Yeast Anticancer Drug Screen. Data for the rad50 strain (AID 155);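 note: 0% = growth of vehicle-only cultures of the same strain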; settings: S. cerevisiae rad50 strain growth inhibition, hits give high values
# Outline: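 Growth of the mutant yeast was measured after compound exposure and referenced to vehicle-treated cultures.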
# [6] = NCI Yeast Anticancer Drug Screen. Data for the mec2-1 strain (AID 157); settings: S. cerevisiae mec2-1 strain, hits give high values
# Outline: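 Growth inhibition is read against vehicle-treated controls after compound exposure of the mec2-1 yeast strain, which is defective in DNA damage repair or cell cycle control.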
# [7] = NCI Yeast Anticancer Drug Screen. Data for the rad14 strain (AID 159);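 note: 0% = growth of vehicle-treated control cultures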; settings: S. cerevisiae rad14 strain growth inhibition, hits give high values
# Outline: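 Here, inhibition of yeast growth was measured after compound exposure, using a strain with a genetic defect in DNA damage repair and vehicle-treated cultures as the reference.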
# [8] = NCI Yeast Anticancer Drug Screen. Data for the sgs1 mgt1 strain (AID 161);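 note: 0% = growth of cultures given vehicle only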; settings: S. cerevisiae sgs1 mgt1 strain, hits give high values
# Outline: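 This yeast growth screen uses a strain with defined DNA-repair lesions; compound-treated growth is compared with vehicle-treated growth.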
# [9] = NCI Yeast Anticancer Drug Screen. Data for the CLN2oe strain (AID 163);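 note: 0% = growth of vehicle-only control cultures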; settings: S. cerevisiae CLN2oe strain, hits give high values
# Outline: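 Compound-treated yeast; growth vs vehicle ctrl = % inhibition. Genetically altered strain (cell-cycle control).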
# [10] = NCI Yeast Anticancer Drug Screen. Data for the cln2 rad14 strain (AID 165);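 note: 0% = growth equal to vehicle treated cultures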; settings: S. cerevisiae cln2 rad14 strain, hits give high values
# Outline: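 Growth inhibition, relative to vehicle-treated controls, is the read-out. The test organism is a yeast strain with defined genetic alterations, cln2 rad14.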
# [11] = NCI Yeast Anticancer Drug Screen. Data for the bub3 strain (AID 167); settings: S. cerevisiae bub3 mutant strain, hits give high values
# Outline: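 Whole-cell yeast assay. The mutant strain was incubated with compounds, and growth inhibition was determined by comparison with vehicle-treated cells.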
# [12] = NCI Yeast Anticancer Drug Screen. Data for the wt2 strain (AID 169);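 note: 0% = growth of vehicle-treated yeast cultures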; settings: S. cerevisiae wt2 strain growth inhibition, hits give high values
# Outline: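 Compound exposure of yeast; growth compared with vehicle controls; inhibition reported.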
# [13] = NCI Yeast Anticancer Drug Screen. Data for the mlh1 strain (AID 171);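 note: 0% = growth of vehicle-treated control cultures of the same strain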; settings: S. cerevisiae mlh1 strain growth inhibition, hits give high values
# Outline: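 Compounds are applied to a genetically altered yeast strain, and its growth is compared with that of vehicle-treated cultures to give percent inhibition.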
# [14] = NCI Yeast Anticancer Drug Screen. Data for the sgs1 strain (AID 173);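 note: 0% = growth of vehicle-only control cultures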; settings: S. cerevisiae sgs1 mutant, hits give high values
# Outline: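 Compounds applied to genetically altered yeast; growth compared with vehicle-treated cultures to give % inhibition.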
# [15] = NCI Yeast Anticancer Drug Screen. Data for the rad18 strain (AID 177); settings: S. cerevisiae rad18 mutant growth inhibition, hits give high values
# Outline: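 Compounds are applied to a repair-deficient yeast strain, and growth is compared with that of vehicle-treated cultures to give percent inhibition.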
# [16] = at 5.0 µM (retest, dose inferred, filed as 0.5)
# [17] = at 50.0 µM (retest, dose inferred, filed as 5.0)
smiles,measurement,setting,value
CN(C)CCOc1ccc2c(c1)C/C(=C/c1ncc([N+](=O)[O-])n1C)C2=O,growth inhibition,[1]; at 1.2 µM,50%
same,growth inhibition,[1]; at 3.7 µM,70% (active)
same,growth inhibition,[1]; at 11.0 µM,83% (active)
same,growth inhibition,[1]; at 33.0 µM,91% (active)
same,growth inhibition,[1]; at 100.0 µM,90% (active)
same,growth inhibition,[2]; at 1.2 µM,28%
same,growth inhibition,[2]; at 3.7 µM,5%
same,growth inhibition,[2]; at 11.0 µM,20%
same,growth inhibition,[2]; at 33.0 µM,21%
same,growth inhibition,[2]; at 100.0 µM,39%
same,growth inhibition,[3]; at 1.2 µM,22%
same,growth inhibition,[3]; at 3.7 µM,6%
same,growth inhibition,[3]; at 11.0 µM,10%
same,growth inhibition,[3]; at 33.0 µM,35%
same,growth inhibition,[3]; at 100.0 µM,59%
same,growth inhibition,[4]; at 1.2 µM,31%
same,growth inhibition,[4]; at 3.7 µM,36%
same,growth inhibition,[4]; at 11.0 µM,29%
same,growth inhibition,[4]; at 33.0 µM,36%
same,growth inhibition,[4]; at 100.0 µM,62%
same,growth inhibition,[5]; at 1.2 µM,40%
same,growth inhibition,[5]; at 3.7 µM,47%
same,growth inhibition,[5]; [16],33%
same,growth inhibition,[5]; at 11.0 µM,64%
same,growth inhibition,[5]; at 33.0 µM,83% (active)
same,growth inhibition,[5]; [17],75% (active)
same,growth inhibition,[5]; at 50.0 µM,74.3% (active)
same,growth inhibition,[5]; at 100.0 µM,91% (active)
same,growth inhibition,[6]; at 1.2 µM,31%
same,growth inhibition,[6]; at 3.7 µM,30%
same,growth inhibition,[6]; [16],30%
same,growth inhibition,[6]; at 11.0 µM,53%
same,growth inhibition,[6]; at 33.0 µM,88% (active)
same,growth inhibition,[6]; [17],95% (active)
same,growth inhibition,[6]; at 50.0 µM,89.2% (active)
same,growth inhibition,[6]; at 100.0 µM,90% (active)
same,growth inhibition,[7]; at 1.2 µM,33%
same,growth inhibition,[7]; at 3.7 µM,51%
same,growth inhibition,[7]; at 11.0 µM,81% (active)
same,growth inhibition,[7]; at 33.0 µM,95% (active)
same,growth inhibition,[7]; at 100.0 µM,97% (active)
same,growth inhibition,[8]; [16],47%
same,growth inhibition,[8]; [17],82% (active)
same,growth inhibition,[8]; at 50.0 µM,83.1% (active)
same,growth inhibition,[9]; at 1.2 µM,26%
same,growth inhibition,[9]; at 3.7 µM,35%
same,growth inhibition,[9]; at 11.0 µM,31%
same,growth inhibition,[9]; at 33.0 µM,27%
same,growth inhibition,[9]; at 100.0 µM,64%
same,growth inhibition,[10]; [16],13%
same,growth inhibition,[10]; [17],74% (active)
same,growth inhibition,[10]; at 50.0 µM,77.9% (active)
same,growth inhibition,[11]; at 1.2 µM,3%
same,growth inhibition,[11]; at 3.7 µM,10%
same,growth inhibition,[11]; [16],6%
same,growth inhibition,[11]; at 11.0 µM,10%
same,growth inhibition,[11]; at 33.0 µM,20%
same,growth inhibition,[11]; [17],6%
same,growth inhibition,[11]; at 50.0 µM,72.9% (active)
same,growth inhibition,[11]; at 100.0 µM,59%
same,growth inhibition,[12]; at 1.2 µM,-40%
same,growth inhibition,[12]; at 3.7 µM,-23%
same,growth inhibition,[12]; at 11.0 µM,-30%
same,growth inhibition,[12]; at 33.0 µM,-22%
same,growth inhibition,[12]; at 100.0 µM,25%
same,growth inhibition,[13]; at 1.2 µM,31%
same,growth inhibition,[13]; at 3.7 µM,36%
same,growth inhibition,[13]; at 11.0 µM,29%
same,growth inhibition,[13]; at 33.0 µM,36%
same,growth inhibition,[13]; at 100.0 µM,62%
same,growth inhibition,[14]; at 1.2 µM,29%
same,growth inhibition,[14]; at 3.7 µM,52%
same,growth inhibition,[14]; at 11.0 µM,65%
same,growth inhibition,[14]; at 33.0 µM,70% (active)
same,growth inhibition,[14]; at 100.0 µM,81% (active)
same,growth inhibition,[15]; at 1.2 µM,83% (active)
same,growth inhibition,[15]; at 3.7 µM,90% (active)
same,growth inhibition,[15]; at 11.0 µM,91% (active)
same,growth inhibition,[15]; at 33.0 µM,94% (active)
same,growth inhibition,[15]; at 100.0 µM,92% (active)
O=C(O)c1ccccc1-c1ccccc1C(=O)Nc1ccc2c(c1)Cc1ccccc1-2,growth inhibition,[1]; at 1.2 µM,2%
same,growth inhibition,[1]; at 3.7 µM,5%
same,growth inhibition,[1]; at 11.0 µM,12%
same,growth inhibition,[1]; at 33.0 µM,51%
same,growth inhibition,[1]; at 100.0 µM,90% (active)
same,growth inhibition,[2]; at 1.2 µM,5%
same,growth inhibition,[2]; at 3.7 µM,7%
same,growth inhibition,[2]; at 11.0 µM,16%
same,growth inhibition,[2]; at 33.0 µM,47%
same,growth inhibition,[2]; at 100.0 µM,90% (active)
same,growth inhibition,[3]; at 1.2 µM,-2%
same,growth inhibition,[3]; at 3.7 µM,2%
same,growth inhibition,[3]; at 11.0 µM,3%
same,growth inhibition,[3]; at 33.0 µM,10%
same,growth inhibition,[3]; at 100.0 µM,25%
same,growth inhibition,[4]; at 1.2 µM,5%
same,growth inhibition,[4]; at 3.7 µM,7%
same,growth inhibition,[4]; at 11.0 µM,19%
same,growth inhibition,[4]; at 33.0 µM,65%
same,growth inhibition,[4]; at 100.0 µM,98% (active)
same,growth inhibition,[5]; at 1.2 µM,6%
same,growth inhibition,[5]; at 3.7 µM,6%
same,growth inhibition,[5]; [16],0%
same,growth inhibition,[5]; at 11.0 µM,23%
same,growth inhibition,[5]; at 33.0 µM,49%
same,growth inhibition,[5]; [17],37%
same,growth inhibition,[5]; at 50.0 µM,71.2% (active)
same,growth inhibition,[5]; at 100.0 µM,88% (active)
same,growth inhibition,[6]; at 1.2 µM,8%
same,growth inhibition,[6]; at 3.7 µM,14%
same,growth inhibition,[6]; [16],4%
same,growth inhibition,[6]; at 11.0 µM,22%
same,growth inhibition,[6]; at 33.0 µM,64%
same,growth inhibition,[6]; [17],23%
same,growth inhibition,[6]; at 50.0 µM,73.5% (active)
same,growth inhibition,[6]; at 100.0 µM,99% (active)
same,growth inhibition,[7]; at 1.2 µM,7%
same,growth inhibition,[7]; at 3.7 µM,9%
same,growth inhibition,[7]; at 11.0 µM,21%
same,growth inhibition,[7]; at 33.0 µM,71% (active)
same,growth inhibition,[7]; at 100.0 µM,97% (active)
same,growth inhibition,[8]; [16],-7%
same,growth inhibition,[8]; [17],17%
same,growth inhibition,[8]; at 50.0 µM,62.6%
same,growth inhibition,[9]; at 1.2 µM,7%
same,growth inhibition,[9]; at 3.7 µM,10%
same,growth inhibition,[9]; at 11.0 µM,20%
same,growth inhibition,[9]; at 33.0 µM,64%
same,growth inhibition,[9]; at 100.0 µM,98% (active)
same,growth inhibition,[10]; [16],-27%
same,growth inhibition,[10]; [17],46%
same,growth inhibition,[10]; at 50.0 µM,92.3% (active)
same,growth inhibition,[11]; at 1.2 µM,4%
same,growth inhibition,[11]; at 3.7 µM,7%
same,growth inhibition,[11]; [16],-24%
same,growth inhibition,[11]; at 11.0 µM,27%
same,growth inhibition,[11]; at 33.0 µM,67%
same,growth inhibition,[11]; [17],22%
same,growth inhibition,[11]; at 50.0 µM,83.2% (active)
same,growth inhibition,[11]; at 100.0 µM,96% (active)
same,growth inhibition,[12]; at 1.2 µM,3%
same,growth inhibition,[12]; at 3.7 µM,7%
same,growth inhibition,[12]; at 11.0 µM,16%
same,growth inhibition,[12]; at 33.0 µM,59%
same,growth inhibition,[12]; at 100.0 µM,96% (active)
same,growth inhibition,[13]; at 1.2 µM,7%
same,growth inhibition,[13]; at 3.7 µM,12%
same,growth inhibition,[13]; at 11.0 µM,22%
same,growth inhibition,[13]; at 33.0 µM,51%
same,growth inhibition,[13]; at 100.0 µM,97% (active)
same,growth inhibition,[14]; at 1.2 µM,1%
same,growth inhibition,[14]; at 3.7 µM,6%
same,growth inhibition,[14]; at 11.0 µM,17%
same,growth inhibition,[14]; at 33.0 µM,59%
same,growth inhibition,[14]; at 100.0 µM,94% (active)
same,growth inhibition,[15]; at 1.2 µM,4%
same,growth inhibition,[15]; at 3.7 µM,7%
same,growth inhibition,[15]; at 11.0 µM,17%
same,growth inhibition,[15]; at 33.0 µM,49%
same,growth inhibition,[15]; at 100.0 µM,90% (active)
